Among all 48,000 compounds or so, about 13,000 (27%) showed an effect of 50% or more. The list shows a part of the results.
test system: Wolbachia pipientis; assay: Anti-Wolbachia Cell-Based Screen; type: functional; parameters: scale not given: in the data most compounds retested in dose-response had high values; conditions: 5 µM

Row | Structure (SMILES) | Percent Effect
1 | COc1ccc(NC(=O)N2CCCCC2c2ncc[nH]2)cc1 (stereo unspecified) | 18.67%
2 | Cc1nc(-c2ccsc2)ccc1C(=O)NCCN1CCOCC1 | -7.078%
3 | Cc1ccoc1C(=O)N1CC[C@H]2OCC[C@@]2(COCc2ccncc2)C1 | -2.681%
4 | C=C(C)COc1cccc(CNC(CC)c2ccnn2C)c1 (stereo unspecified) | -16.98%
5 | CN(C)C(=O)CN1CCOCC2(CCN(CC3CCOCC3)CC2)C1.O=C(O)C(F)(F)F.O=C(O)C(F)(F)F | 8.025%
6 | Cn1cccc1C(=O)N1C[C@H](OCC2CCOCC2)[C@H]2COC[C@H]21 | -0.3996%
7 | Cc1nc[nH]c1CN1CCCC(CNC(=O)c2ccc(N)nc2)C1 (stereo unspecified) | -15.92%
8 | CC(C)C(C(=O)N(C)C)c1cccc(Cl)c1 (stereo unspecified) | -9.046%
9 | N#Cc1ccccc1N1CC2(CCCCN2CC2CC2)CC1=O.O=C(O)C(F)(F)F (stereo unspecified) | -5.23%
10 | Fc1cccc2c1CCC2NCc1cnc(N2CCOCC2)nc1 (stereo unspecified) | 3.105%
11 | CC(C)CCN1C[C@H]2C[C@H](C(=O)N3CCCC3)[C@@H](C1)O2.O=C(O)C(F)(F)F | 103.2%
12 | CCc1nnc(CN2CCCC2Cn2cc(C)cn2)o1 (stereo unspecified) | 107.1%
13 | CC(C)c1ccc(CNC(C)c2ccc(S(C)(=O)=O)cc2)cc1 (stereo unspecified) | 0.134%
14 | CS(=O)(=O)N1CCCC12CCCN(S(=O)(=O)c1ccc(F)cc1)C2 (stereo unspecified) | -4.23%
15 | Cn1cc(-c2cccc(CNC(=O)N3CCC[C@@H]3CO)c2)cn1 | -23.52%
16 | COc1cccc(-n2cc(CN(C)C(=O)c3cnc(O)cn3)cn2)c1 | -3.404%
17 | Cc1cccc(C(C(=O)NCc2csc(-c3ncccn3)n2)N(C)C)c1 (stereo unspecified) | 2.9%
18 | Cc1cccc(C(=O)NCc2ccc(CS(N)(=O)=O)cc2)n1 | 93.95%
19 | CS(=O)(=O)N1C[C@@H]2COC[C@]2(COCC(=O)N2CCCC2)C1 | 114.9%
20 | CC(C)NC(=O)NCCCc1cccc(F)c1 | -3.402%
21 | COc1ccccc1CC(=O)N1CCCC(c2nccn2CC(N)=O)C1 (stereo unspecified) | 0.4607%
22 | Cc1nnsc1CN(C)Cc1ccc(C(=O)Nc2sccc2C#N)cc1 | -8.441%

Row | Structure (SMILES) | Percent Effect
23 | CCc1c(C)nn(CCNC(=O)c2cnn[nH]2)c1C | -18.26%
24 | Cc1cc2n(n1)CC(CNCc1ccc(OCC3CC3)nc1)CN2 (stereo unspecified) | 93.19%
25 | Cn1ncc2c(N3CCCN(C(=O)c4ccsc4)CC3)ncnc21 | 109.6%
26 | COCCN(C)CCN1CC2(CCN(C3CCNCC3)CC2)OC1=O | 0.09435%
27 | COc1cccc(-n2c(C)cc(C(=O)O)c2C)c1 | 1.282%
28 | COc1ccc(C(=O)N2C[C@@H](NC(=O)N(C)C)[C@H](C(C)C)C2)c(OC)n1 | 83.06%
29 | CCN(CC)Cc1nc(Cc2cccc(C(F)(F)F)c2)no1 | 107.6%
30 | O=C1CCCCN1c1cccc(CNC2CCCC2)c1 | 0.3467%
31 | CCC(C)(C)NC(=O)Nc1nnc(-c2ccccn2)s1 | -10.26%
32 | O=C(c1ccc(C2CCCN2)s1)N1CC=CC1 (stereo unspecified) | 0.32%
33 | CC(C)(C)OC(=O)N1CCN(C(=O)c2sccc2C2CC2)CC1 | -2.417%
34 | CCCn1ncnc1C(C)NC(=O)C1CCN(C(=O)C2CC2)CC1 (stereo unspecified) | -8.242%
35 | COc1cc(CCC(=O)N2CCC(c3cncc(C)n3)CC2)on1 | 141.8%
36 | CN(C)C(=O)CN1C[C@@H]2CC[C@H](C1)N(Cc1ccccc1OCCO)C2 | -40.78%
37 | CC(=O)N[C@@H]1CN(C(=O)CC2CCOCC2)C[C@H]1O | 144.5%
38 | Cc1cccnc1NC(=O)CSc1ccc2c(c1)OCCO2 | -1.464%
39 | Cn1ccc2c(-c3ccc(NCCO)nn3)ccnc21 | 2.598%
40 | Cc1cncc(C(=O)N2CCO[C@H]3[C@H](OCCN(C)C)CC[C@@H]32)c1.O=C(O)C(F)(F)F.O=C(O)C(F)(F)F | 111.8%
41 | O=C1CC[C@@H]2[C@@H](CCN2C(=O)C2CCOCC2)N1CC1CC1 | -4.769%
42 | Cc1cc(F)ccc1N1CCC(N2C[C@@H](C)[C@@](C)(O)C2)CC1 | -24.61%
43 | O=C(Cc1ccccn1)NCC1OCCc2cn(CC3CC3)nc21.O=C(O)C(F)(F)F (stereo unspecified) | -22.67%
44 | CC(C)(NC(=O)c1coc(COc2cccc(F)c2)n1)C(N)=O | 11.65%

Row | Structure (SMILES) | Percent Effect
45 | CC(=O)NCC(=O)N1CCC(C2CCN(Cc3ccc(Cl)cc3)C2)CC1 (stereo unspecified) | -7.699%
46 | CCc1nccn1C1CCCN(C(=O)c2ccc3nnc(C)n3c2)C1 (stereo unspecified) | 92.62%
47 | CC(=O)Nc1nc(CN2CCOC(Cn3nc(C)cc3C)C2)cs1 (stereo unspecified) | 94.09%
48 | CC1CCN(C(=O)c2cnc3cc(C(=O)N(C)C)n(C)c3c2)CC1 | 124.9%
49 | CC[C@H](Nc1nc(C(C)C)nc2c1cnn2C)c1ccccc1 | -13.66%
50 | CCc1nc(CN2CCCC(NCc3ncc(C(C)(C)C)o3)C2)no1 (stereo unspecified) | 9.361%
51 | CC(C)CCN1C2(CCN(c3ncccn3)C2)c2ccccc2S1(=O)=O (stereo unspecified) | 105.2%
52 | CN1CCC(N2CC[C@@H]3[C@@H](CCC(=O)N3CCC3=CCCCC3)C2)CC1 | -18.13%
53 | CC(C)c1cc(=O)[nH]c(-c2ccccc2CN2CCC(C)(C)C2)n1 | 32.6%
54 | CN(CCOc1ccc(Cl)cc1)Cc1ccc(S(=O)(=O)N(C)C)o1 | 82.71%
55 | O=C(c1coc2ccccc12)N1CCCC(O)(CO)CC1 (stereo unspecified) | -11.92%
56 | COC(=O)c1ccc(NC(=O)CCc2ccncc2)c(C)c1 | -3.514%
57 | CCN(CCn1cccn1)Cc1nc(-c2cccs2)oc1C | 6.026%
58 | CCN1CC(C(=O)N2CCc3cc(C(N)=O)n(C)c3C2)CC1=O (stereo unspecified) | 10.03%
59 | O=C(NC1CC1)[C@H]1C[C@H]2OCC[C@H]2N(CC2CCOCC2)C1.O=C(O)C(F)(F)F | 0.97%
60 | Cc1ccnc(C(NC(=O)c2oc(C)nc2C)C2CC2)n1 (stereo unspecified) | -17.11%
61 | CCNC(=O)NC(=O)CN1CCOC(c2cccc(Br)c2)C1 (stereo unspecified) | -11.97%
62 | O=C(Cc1ccccc1C(F)(F)F)N1CCC2(CC1)[C@H](O)C[C@@H]2O | 113.5%
63 | Cc1oc(-c2ccsc2)nc1CNC(C)Cn1cccn1 (stereo unspecified) | -4.999%
64 | Cc1occc1C(=O)N1CCCS1(=O)=O | 102.9%
65 | Cc1cccc(NCCNc2ccc(C#N)cn2)n1 | 14.53%
66 | Nc1c(N2CCCC2)ncnc1N1CCOCC1 | 108.5%

Row | Structure (SMILES) | Percent Effect
67 | COC(=O)c1cccc(S(=O)(=O)Nc2ccc(Cl)c(C(N)=O)c2)c1 | -9.655%
68 | COC1CCN(C(=O)COC(C)=O)CC(=O)N(C)c2ccccc21 (stereo unspecified) | 102.8%
69 | CNC(=O)C1CCCN(c2nc3c(-c4ccccc4)csc3c(=O)[nH]2)C1 (stereo unspecified) | 3.58%
70 | CC(C)c1nccn1C(C)C(=O)NC1CCOCC1 (stereo unspecified) | -4.368%
71 | CCOc1ccc(C(=O)N2Cc3cnc(CC)nc3C2)o1 | -12.82%
72 | CCN(C)S(=O)(=O)N1CCC(C(O)c2ccc(F)cc2)CC1 (stereo unspecified) | -5.224%
73 | CCS(=O)(=O)NCCNC(=O)c1cnc(-c2ccccc2)nc1 | 1.605%
74 | COc1ccc(OC)c(C2CCN(C3CCOCC3)C2)c1 (stereo unspecified) | 1.409%
75 | CN1CC(C(=O)NCc2cccnc2OCc2ccccc2)CC1=O (stereo unspecified) | 10.22%
76 | Cc1nnc(SCCC(=O)N(C)Cc2ccc(F)cc2F)[nH]1 | 2.141%
77 | CC(C)(C)NC(=O)CN1CCCN(Cc2cc(C#N)ccc2F)CC1 | -2.969%
78 | CNC(=O)Cc1cc2nccc(-c3c(OC)cccc3OC)n2n1 | 105.1%
79 | COc1ccc(CCNC(=O)CC(NC(N)=O)c2ccccc2)cc1 (stereo unspecified) | 5.015%
80 | Cc1ncc(CN2CCOC(CN(C)c3cccnn3)C2)s1 (stereo unspecified) | -7.672%
81 | CCOCC(=O)N(C)Cc1nc(C(F)(F)F)cs1 | 102.1%
82 | Cc1cccc(CN2CCCC(c3nccs3)C2)n1 (stereo unspecified) | 160.1%
83 | Clc1cncc(NCc2cccc(OCCN3CCOCC3)c2)n1 | 2.735%
84 | CC(C)N(C)Cc1nnc2n1CCCN(c1ncccn1)C2.O=C(O)C(F)(F)F | 99.37%
85 | CCN(CC)C(=O)[C@@H]1C[C@@H](NC(=O)c2ccoc2)CN1C | 5.596%
86 | c1cnc2[nH]c(C3CCCC3)c(CN3CCCCC3)c2c1 | 61.56%
87 | O=C(CN1CC(c2nc(Cc3ccccc3)no2)C1)NCC1CCCO1.O=C(O)C(=O)O (stereo unspecified) | 1.544%
88 | Cc1ccc(OCC(=O)NC2(C#N)CCSCC2)cc1C | -7.391%

Row | Structure (SMILES) | Percent Effect
89 | Cc1cnc(CN(C)C2CCN(Cc3nnc(C4CC4)o3)C2)o1 (stereo unspecified) | 131.1%
90 | Cc1nn(CC(=O)NCc2cc3n(n2)CCCN(CC(C)C)C3)cc1Cl | -2.88%
91 | COc1cccc(NC(=O)CNc2ccc(C(=O)N(C)C)c(Cl)c2)c1 | 14.49%
92 | CN(CCc1nc(-c2cccc(Cl)c2)no1)CCn1cccn1 | 14.68%
93 | CCc1ccc2nc(NCC(O)CO)cc(C)c2c1 (stereo unspecified) | -9.237%
94 | O=C(NC1CC1)[C@@H]1CCO[C@@H]2CCN(C3CCOCC3)C[C@H]21.O=C(O)C(F)(F)F | -6.605%
95 | CCc1nc(C2CCCN(C(=O)c3c(C)noc3C)C2)no1 (stereo unspecified) | 106.3%
96 | CC(=O)c1cc2ncc(C(=O)NC3CCCCC3)cc2[nH]1 | 114.6%
97 | CN(C)c1ccc(C(=O)Nc2cnn(Cc3ccccn3)c2)cc1 | -12.03%
98 | Cc1cnc(N2C[C@H]3C[C@H](C(=O)N(C)C)[C@@H](C2)O3)nc1 | -7.121%
99 | CS(=O)(=O)N[C@H]1CCO[C@]2(CCN(CC3CCOCC3)C2)C1.O=C(O)C(F)(F)F | 0.7443%
100 | COCCNS(=O)(=O)c1cccc2c1CN(C(=O)c1ccccc1)CC2 | 14.65%
101 | CN1CCN(C(=O)N2CCC3(CCCN(C4CCOCC4)C3=O)C2)CC1 (stereo unspecified) | 106.4%
102 | CCOC(=O)CC(C)Nc1nc(C2CCCC2)nc2c1cnn2C (stereo unspecified) | -2.112%
103 | Cc1occc1C(=O)N1CCc2c(CNc3ncccn3)cncc2C1.Cl | -10.41%
104 | CCc1cc(-c2nccn2-c2ccccc2CN2CCOCC2)on1 | 1.321%
105 | COCCC(=O)N1CCC(c2cncc(Oc3cccnc3)n2)CC1 | 116.7%
106 | COc1ccccc1C(=O)N(Cc1nc(C)cs1)CC1CCCO1 (stereo unspecified) | -4.042%
